In all, about 53,000 compounds went through this assay and about 900 (1.7%) showed an effect of 50% or more. This is one part of a sample in which strong results are shown more often than they occur.
Tested on: Mycobacterium tuberculosis
Assay: Cornell - Phenotypic assay to identify agents that inhibit growth of Mycobacterium tuberculosis
Assay type: functional
Parameters: scale not given: direction of the effect not stated beside the values
Conditions: 10 mM as filed; unlikely as a test dose

SMILES	Percent Effect [%]
FC(F)(F)c1ccc(-c2cc(NC3CCNCC3)nc3[nH]ccc23)nc1	3.154
c1cc(CN2CCCCC2c2ccc(Nc3cnccn3)nc2)ccn1 (stereo not drawn)	73.82
Cc1occc(=O)c1OCC(=O)N1CCN(c2ccccc2)CC1	32.32
Cc1cc(-c2ccccc2)nc(C2CCCN2S(C)(=O)=O)n1 (stereo not drawn)	-11.27
O=C(NCC1CC1)Nc1cnc2cc(Cl)ccc2c1O	-6.744
CC1CCCN(C(=O)c2nnn(-c3ccc(C(F)(F)F)cc3)n2)C1 (stereo not drawn)	77.62
Cc1cnc(N2C[C@@H]3CN(C4CCOC4)CCC[C@]3(C(=O)O)C2)nc1.O=C(O)C(F)(F)F (stereo partly drawn)	13.6
COc1ccc(C2CNCCN2C(=O)c2cccc3cccnc23)cc1 (stereo not drawn)	-23.3
CC(=O)N1CCCC1CCc1ccc(Cl)nn1 (stereo not drawn)	30.13
Cc1cc(F)ccc1N1CCCC(Nc2nccn3cnnc23)C1=O (stereo not drawn)	-2.577
Cc1nc(CNCC2CN(C)CCO2)cs1 (stereo not drawn)	0.5218
N#Cc1ccc(C(=O)O)nc1/C=C/c1cccc(Br)c1	10.67
O=C(CN1CCCC1Cn1cncn1)Nc1ccnn1C1CCCC1 (stereo not drawn)	39.34
NC(CC1CCCC1)c1ccc(Oc2ccccc2)cc1 (stereo not drawn)	105
Cc1ccsc1CN(CCN(C)C)Cc1ccccn1	3.624
Oc1ccc(Cl)cc1CNCc1ccccc1C(F)(F)F	6.779
COC(=O)CCNC(=O)c1ccoc1CN1c2ccccc2CC1C (stereo not drawn)	59.33
COc1ccc(-c2noc(CN3CC(n4cc(C)cn4)C3)n2)cc1	22.62
Cc1ccc(CN2CC[C@H]3C[C@@H](c4nc(C5CC5)cs4)O[C@@H]3C2)o1	40.45
COc1cccc(CNC(=O)CN2CCCC(Cn3cncn3)C2)c1 (stereo not drawn)	-43.6
CSc1ncccc1C(=O)NCC(c1ccco1)N(C)C (stereo not drawn)	23
CN(C)CCN1CC(C(=O)N(C)Cc2cc3cc(F)ccc3[nH]2)CC1=O (stereo not drawn)	29.76
CC(C)N1CCOC(c2ccnc(N(C)C)n2)C1 (stereo not drawn)	50.07
Cc1ccc(C(=O)N2CC(Oc3ccccc3C)C2)s1	67.58

SMILES	Percent Effect [%]
O=C(c1csc(-c2cnccn2)n1)N1CCCC1Cn1cccn1 (stereo not drawn)	-12.16
NC(=O)c1ccc(OCC(=O)N2CCCC2c2ccc[nH]2)cc1 (stereo not drawn)	-7.16
CCn1nccc1C(=O)Nc1nc(C)c(C(C)=O)s1	37.96
Cn1cnnc1SCc1cc2c(cc1Cl)OCO2	23.01
COCCNC(=O)c1ccc2ccc(N3CCN(CC4CC4)CC3)n2c1	-16.88
Cc1cc(-c2cnc(N3CCCC3)nc2C(C)C)on1	-0.9341
CC(=O)NCCNc1nc(-c2ccccn2)nc2c1c(C)nn2C	12.46
Cc1ccc([C@]2(O)CC[C@H]3CN(Cc4cccc(Cl)c4Cl)C[C@H]32)nc1.O=C(O)CC(O)(CC(=O)O)C(=O)O	69.29
Cc1nc(Nc2cnccn2)cc(C2CCN(c3ncccn3)C2)n1 (stereo not drawn)	-14.64
O=C(CCN1CCCO1)N1CC[C@@H](c2ccc3ccccc3c2)[C@H](O)C1	5.243
CCCc1ccc(CN2CCC3(CCC(=O)N(CCO)C3)CC2)o1	9.804
CCCN1C[C@H]2CC[C@@H]1CN(Cc1cccc(-n3cccn3)c1)C2	9.471
Cn1nc(CNS(=O)(=O)Cc2ccccc2F)c2c1CCCC2	24.49
CN1CC2(CCCN(Cc3cccc(CCN)c3)C2)OC1=O (stereo not drawn)	4.729
COc1cc2nc(NCc3ccc(C)nc3)nc(N)c2cc1OC	50.73
COCCNC(=O)CCc1c(C)nn(-c2nc(C)c(C)c(=O)[nH]2)c1C	25.57
CN1CCCc2cc(-c3cncn3CCNC3CCS(=O)(=O)C3)ccc21.Cl (stereo not drawn)	6.115
c1cc(-c2n[nH]cc2-c2ccnc(N3CCCC3)n2)ccn1	22.12
COCCN1CCC(CNC(=O)c2ccnc(-n3ccnc3)c2)CC1	-23.45
CC(C)CN1C[C@H](COCc2ccccc2)Oc2ncccc2C1=O	-10.08
COc1cccc(CCC2CCCN(C(C)=O)C2)c1 (stereo not drawn)	19.46
COc1cccc(-c2nc(CNC(C)Cn3cccn3)cs2)c1 (stereo not drawn)	32.64
CCCC(=O)N(CCCN1CCOCC1)c1nc2c(C)c(C)ccc2s1.Cl	69.7
COCC(=O)Nc1ccc(Oc2ccsc2C(=O)O)cc1	86.45

SMILES	Percent Effect [%]
Cc1cccc(=O)n1CCC(=O)N1CC[C@@](O)(C2CCC2)[C@H](C)C1	13.12
Cc1cc(C(F)(F)F)n2nc(C3CCN(S(=O)(=O)N(C)C)CC3)cc2n1	-8.533
CCc1noc(CN2CCN(CC(O)c3ccccc3)CC2)n1 (stereo not drawn)	-1.918
CN(CCCOc1ccccc1)Cc1nc2c(cnn2C)c(=O)[nH]1	27.35
CCNC(=O)[C@@H]1CN(Cc2ccccc2)C[C@H]1C(=O)c1ccc(F)cc1	56.73
CC(C)CN1C[C@H]2C[C@H](C(=O)Nc3cccnc3)[C@@H](C1)O2	6.477
COCc1ccc(CNc2cnn(C(C)(C)C)c(=O)c2Cl)cc1	55.73
OCCCN(CCn1cncn1)c1ccccc1	-44.33
O=C(c1cc(C2CC2)[nH]n1)N1CCN(Cc2ccncc2)CC1	8.467
O=C(NCCNC(=O)c1scnc1Cl)c1cccs1	-53.65
Cc1nc(CN2CCCN(C(=O)CC(C)n3cccc3)CC2)cs1 (stereo not drawn)	7.748
Cn1cc(-c2cc(C(F)F)n3nc(CCC(=O)O)nc3n2)cn1	-6.676
NC(=O)C1CCN(C(=O)NC2CCc3cc(F)ccc32)CC1 (stereo not drawn)	-2.777
CCS(=O)(=O)N1CCCCC1c1nc(CC(C)C)no1 (stereo not drawn)	28.4
Cn1ccnc1-c1ccc(NCC2COc3ccccc3O2)nn1 (stereo not drawn)	75.27
CCn1ncc(CN(C)C(=O)c2cc(C(F)(F)F)n(C)n2)c1C	9.297
CC(=O)N1CCC(Cc2cccc(-c3ccnn3C)n2)CC1	35.75
O=C(NCCNc1ncccn1)C1CCN(C(=O)NC2CC2)CC1	-5.946
Cn1cc(Br)c(C(=O)NCCn2cc(Br)cn2)n1	8.473
CCCN1CCCn2nc(CNS(=O)(=O)c3cccc(F)c3)cc2C1	-34.67
CCCc1cc(=O)[nH]c(-n2nc(-c3cccs3)cc2N)n1	94.38
COCC(O)CN(C)c1ccnc2cc(Br)ccc12 (stereo not drawn)	6.843
Cc1ccc(C(=O)N2CC[C@@]3(C[C@@H](NS(C)(=O)=O)CCO3)C2)s1	6.984
Cc1ccc(NS(=O)(=O)c2cnn(Cc3ccccc3)c2)c(C(=O)O)c1	-25.98

SMILES	Percent Effect [%]
O=C(c1ccco1)N1CCO[C@@H]2CN(c3ccccc3)CC[C@@H]2C1	17.14
O=C(CNC1(c2ccc(Cl)cc2)CCOCC1)NC1CCCC1	28.07
COCCNC(=O)C(C)n1nc(-c2ccc(C)o2)cc(N)c1=O (stereo not drawn)	-59.92
Cc1[nH]/c(=N\C(=O)c2csc(NC3CC3)n2)sc1C	53.16
Cc1c(CNCc2nn(-c3ccccc3)c3c2CCC3)cc(C#N)n1C	0.6388
COc1ccc(C2CC(=O)Nc3nc(N4CCOCC4)sc32)c(OC)c1 (stereo not drawn)	45.08
CN(Cc1ccsc1)C(=O)Cn1c(CS(C)(=O)=O)nc2ccccc21	17.82
CN(C)CCNC(=O)CC1CCN(c2cccnn2)CC1	8.308
CCOc1cc([C@@H]2N[C@H](c3nccs3)Cc3ccsc32)ccc1OC	39.28
CCn1cc(NC(=O)CN2C(=O)CC(C)(C)c3ccccc32)cn1	23.89
O=C(Nc1ccccc1OC1CCOC1)c1[nH]nc2c1CCCC2 (stereo not drawn)	80.23
CNc1nc2c(s1)C(c1ccc(F)cc1Cl)CC(=O)N2 (stereo not drawn)	32.27
Cc1cnn(CC2CCCN2Cc2coc(-c3cccc(F)c3)n2)c1 (stereo not drawn)	42.46
COCc1nc2cc(NCc3csc(C)n3)ccc2o1	107.6
CCNc1cc2c(nn1)CCN(C(=O)C1Cc3ccccc3S1)C2 (stereo not drawn)	12.56
CN1CC(=O)N(c2ccsc2)CC12CCN(S(=O)(=O)c1ccccc1)C2.O=C(O)C(F)(F)F (stereo not drawn)	4.283
CN(CCC(F)(F)F)Cc1nc2ccccc2c(=O)[nH]1	7.133
COc1ccccc1NC(=O)Cn1c(=O)nc(N)c2cc(C)sc21	-16.18
C/N=C1\c2cc3cc(OC)ccc3n2CCN1C.Cl	-3.392
O=C(N1CCOCC1)N1C[C@H]2CN(Cc3nccs3)C[C@H]2C1.O=C(O)C(F)(F)F	17.29
N#Cc1ncn(Cc2c(F)cccc2Cl)n1	3.788
